According to PubChem BioAssay (NCI):
About 79,000 compounds went through this panel and 15% of them were active in at least one assay; those are over-represented in the sample as a whole. Unmarked numbers belong to inactive results. The source made the active and inactive calls. Cut-off read from the data, not from the text of the source: active = growth inhibition above about 70%; inactive = the rest.

Assays:
[1] = NCI Yeast Anticancer Drug Screen. Data for the rad50 strain (AID 155);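 note: 0% = growth of vehicle-only cultures of the same strain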; details: S. cerevisiae rad50 strain growth inhibition; at 50.0 µM; stronger effect = higher value
In short: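 DNA repair mutant yeast, compound exposure, growth read-out; inhibition is taken relative to vehicle.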

[2] = NCI Yeast Anticancer Drug Screen. Data for the mec2-1 strain (AID 157); details: S. cerevisiae mec2-1 strain, at 50.0 µM, stronger effect = higher value
In short: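 Mutant yeast (mec2-1) grown with compound; growth inhibition relative to vehicle control reported.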

[3] = NCI Yeast Anticancer Drug Screen. Data for the sgs1 mgt1 strain (AID 161);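 note: 0% = growth of cultures given vehicle only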; details: S. cerevisiae sgs1 mgt1 strain, at 50.0 µM, stronger effect = higher value
In short: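 Percent growth inhibition was derived by comparing compound-exposed mutant yeast with vehicle-exposed cultures. The strain carries alterations in DNA damage repair.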

[4] = NCI Yeast Anticancer Drug Screen. Data for the cln2 rad14 strain (AID 165);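 note: 0% = growth equal to vehicle treated cultures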; details: S. cerevisiae cln2 rad14 strain, at 50.0 µM, stronger effect = higher value
In short: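 Readout is yeast growth inhibition versus vehicle-treated controls, using a strain with cln2 and rad14 alterations exposed to compound.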

[5] = NCI Yeast Anticancer Drug Screen. Data for the bub3 strain (AID 167); details: S. cerevisiae bub3 mutant strain, at 50.0 µM, stronger effect = higher value
In short: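 In this screen, a yeast mutant lacking normal mitotic checkpoint function is challenged with compound. Relative growth versus vehicle gives the inhibition value.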

[6] = NCI Yeast Anticancer Drug Screen. Data for the mlh1 rad18 strain (AID 175); details: S. cerevisiae mlh1 rad18 strain growth inhibition; at 50.0 µM; stronger effect = higher value
In short: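 Genetically defined yeast (DNA repair-deficient) exposed to compounds; growth inhibition determined relative to vehicle.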

SMILES	growth inhibition [1]	growth inhibition [2]	growth inhibition [3]	growth inhibition [4]	growth inhibition [5]	growth inhibition [6]
O=C(CN1C(=O)NC(c2ccccc2)(c2ccccc2)C1=O)NCCN1CCOCC1	-1.65%	3.9%	-5.95%	-1.6%	-0.1%	26.1%
CCOC(=O)NCc1cccc2ccccc12	3.2%	-2.7%	-10.3%	-89.4%	10.7%	2.5%
CC(=O)Nc1c(C)ncn(-c2ccccc2)c1=O	-36.9%	-19.9%	-2.95%	-28.4%	-2.75%	-11.2%
C[N+](C)(Cc1ccccc1)c1ccccc1	-3.7%	-6%	-0.15%	-34.9%	4.1%	-11.2%
CC(=O)c1c(C)cc(C(C)(C)C)cc1C	18.4%	-1.1%	12.8%	-0.55%	9.3%	13.8%
BrC1CC2CC1C1C2CC2OC21 (stereo unspecified)	-26.9%	-12.7%	-22.4%	-3.9%	9.2%	-48.2%
Cc1cc([N+](=O)[O-])ccc1NC(=O)OC(C)C	-12.6%	-30.2%	3.05%	8.8%	1.35%	-9.35%
CCC1N(C)CCCN1C	9.25%	-2.9%	10.2%	0.95%	0.9%	6.55%
NC(C(=O)O)C1CCCC1 (stereo unspecified)	2.8%	-5.1%	-20.8%	-14%	-92.8%	7.6%
CC1(C)[C@@H]2C[C@H]1C(Cc1ccccc1C[C@H]1c3cc(-c4ccccn4)ncc3[C@H]3C[C@@H]1C3(C)C)c1cc(-c3ccccn3)ncc12 (stereo partly specified)	43.3%	39.3%	10.4%	24.4%	12.2%	-32.4%
ClC(Cl)=C(Cl)C(Cl)(Cl)Cl	-23.8%	20.9%	0.95%	-16.5%	-5.65%	5.4%
CN(C)CCN1CCc2c([nH]c3ccccc23)C1c1cccnc1 (stereo unspecified)	-55.6%	-24.8%	-4.2%	6.25%	-18.2%	-38.2%
O=C1C(Br)=C(c2ccccc2)C(c2ccccc2)=C1c1ccccc1	45.6%	25.9%	51%	21.9%	22.7%	55%
COc1ccc(C(=O)OCc2ccccc2CN2CCOCC2)cc1	0.75%	12.5%	-8.45%	30.3%	-4.9%	-26.4%
COC(=O)C(NC(=O)COc1ccccc1[N+](=O)[O-])C(=O)OC	-15.2%	-1.3%	0%	3%	-12.6%	-12.3%
CCC/C(=N/O)C(=O)OCC	-3.4%	14.9%	6.4%	6.25%	4.4%	-4.6%
O=CNc1cccc2c(=O)[nH][nH]c(=O)c12	-21.9%	-46.8%	-56.6%	18.1%	-26.1%	-39.1%
Cc1ccc(N=C=C(c2ccc(Cl)cc2)c2ccc(Cl)cc2)cc1	73.2% (active)	64.4%	70.8% (active)	60.2%	59.6%	77.2% (active)
CC1=C(C(=O)CC(=O)C(=O)Nc2ccc(Cl)cc2Cl)Sc2ccccc2N1	-5.65%	-11.2%	-20.1%	-6.1%	2.55%	3.45%
Nc1cc2c(cn1)[nH]c1ccccc12	2.9%	-14.8%	-13.8%	-16.4%	5.6%	-2.35%
Cc1nc2c(=O)[nH]c(N)nc2[nH]c1=O	-10%	-4%	-6.15%	-30.4%	-13.8%	2.3%

SMILES	growth inhibition [1]	growth inhibition [2]	growth inhibition [3]	growth inhibition [4]	growth inhibition [5]	growth inhibition [6]
O=C(Nc1cccc(Cl)c1)OCC#CCOC(=O)Nc1cccc(Cl)c1	-4%	11.6%	1.95%	-10.8%	0.85%	11.2%
COC1OC(CCl)C(Cl)C(OC)C1OC (stereo unspecified)	-9.1%	-1.1%	5.6%	-1.5%	-2.5%	14.4%
c1ccc(C2(c3ccccc3)Oc3ccccc3O2)cc1	-10.1%	3.65%	-6.45%	-37.5%	-6.4%	7.3%
O=C(NC1CC1)C1CC1	-20.2%	-12.8%	-1.45%	-17.4%	1.7%	-1.35%
Cc1cc(=O)oc2c(CNC(Cc3ccccc3)C(=O)O)c(O)ccc12 (stereo unspecified)	-39.4%	-40.6%	-24.3%	-21.1%	-22.1%	-69%
CO[C@H]1CC[C@@]2(C)C(=CC[C@H]3[C@@H]4CC[C@H]([C@H](C)CCCC(C)C)[C@@]4(C)CC[C@@H]32)C1	-4.65%	-20.4%	18.1%	24.7%	17.2%	9%
Cc1nn(C)c(=O)c2nn(-c3ccccc3)c(C)c12	19.6%	3.4%	14.8%	14.3%	20.8%	1.25%
O=C(O)COc1c2occc2cc2ccc(=O)oc12	7.9%	-12.4%	22.7%	1.55%	-3.1%	6%
O=C/C=C/C=C/C=C/c1ccccc1	32.6%	-6.15%	14.4%	13.7%	-5.25%	27.6%
Nc1ccnc(Sc2ncccc2[N+](=O)[O-])n1	1.2%	-8.15%	-5.75%	-47.8%	7.8%	1.3%
O=C(O)C(Cl)C(Cl)c1ccc(Cl)cc1 (stereo unspecified)	-2.6%	7.15%	6.15%	-57.3%	11.9%	6.6%
O=[N+]([O-])/C(Cl)=C(/C(Cl)=C(Cl)Cl)N1CCOCC1	5.55%	4.8%	44%	6.35%	23.9%	11.7%
O=C(NC1CCC(CC2CCCCC2)CC1)c1ccccc1 (stereo unspecified)	-14.7%	0.7%	-7.65%	21.2%	10.8%	19.2%
Cc1cc(C(=O)/C=C(\C(=O)c2ccccc2)c2ccccc2)ccc1Cl	18.8%	10.7%	6.65%	-0.55%	0.6%	11.3%
COc1cccc(/C=C/c2cc3c(cc2Br)OCO3)c1	3.3%	-3.35%	2.55%	3.65%	1.9%	-6.3%
CC(C)C1OC2(CCCC2)OCC1(C)C (stereo unspecified)	-10.2%	-19.4%	-10.4%	-21.8%	-4.7%	-1.1%
NC(N)=NCCCCNCCCN=C(N)N	-23.2%	-42.8%	1.55%	3.35%	-16.4%	-15.7%
O=S(=O)(N/N=C/c1ccncc1)c1ccccc1	39.4%	16.9%	60.5%	41.1%	34.5%	50.5%
O=C1c2cc([N+](=O)[O-])sc2C(=O)c2c([N+](=O)[O-])csc21	91% (active)	93% (active)	92.5% (active)	91.4% (active)	92.1% (active)	91.3% (active)
COc1cccc(NC(=O)/C(CS(=O)(=O)CCC(C(C)=O)C(C)=O)=N\NC(C)(C)C)c1	11.7%	0.7%	-20.8%	-21.9%	1.3%	7.1%
